# PubChem BioAssay (NCATS)
# Results filed as inconclusive are left out. Entries that show only a call come without a potency. Active and inactive are the calls of the source. Calls follow the shape of the dose curve; as a rule, active = well fitted curve in the direction sought with a large enough effect; inconclusive = small, poorly fitted or top-dose-only effect, or another doubt; inactive = no such curve, though single readings can be large; an effect the other way counts as inactive or inconclusive.
# Columns and labels:
# [1] = target: Aldehyde dehydrogenase, mitochondrial (Homo sapiens) (UniProt P05091); experiment: qHTS for Inhibitors of the Aldehyde Dehydrogenase Family (ALDH2) Primary screen (AID 2061308); also: nearly all actives have a fitted effect of over 55% in size
# [2] = target: Retinaldehyde dehydrogenase 3 (Homo sapiens) (UniProt P47895); experiment: qHTS for Inhibitors of the Aldehyde Dehydrogenase Family (ALDH1A3) Primary screen (AID 2061315)
SMILES,Potency [1],Potency [2]
CN(Cc1ccco1)c1ncnc2ccc(-c3ccc4c(ccn4C)c3)cc12,inactive,inactive
FC(F)(F)c1ccccc1-c1nc(NCc2ccc(-c3cccc(Cl)c3)cc2)c2ccccc2n1,inactive,inactive
C=C1C(=O)OC2/C=C(/C)C3=CC(=O)C(C)(CC(OC(=O)/C(C)=C/COC(C)=O)C12)O3 (stereo not drawn),inactive,inactive
C/C=C/C=C/C=C/C(=O)O[C@@H]1C=C2COC(=O)[C@]2(O)[C@@]2(C)CCCC(C)(C)[C@H]12,inactive,inactive
O=C(Nc1ncc(Cc2ccc(C(F)(F)F)cc2)s1)c1cnc(-c2ccccc2)[nH]1,inactive,inactive
COc1cccc(Cn2ncc3c4sc(C)cc4n(C)c3c2=O)c1,inactive,inactive
CCOC(=O)c1ccc(NC(=O)CN2CCCCC2)cc1,inactive,inactive
O=C1c2ccccc2C(=O)N1c1cccc2ncccc12,inactive,inactive
C=C1CC[C@H]2C(=C)CC[C@H]3C(=C)C(=O)O[C@@H]3[C@@H]12,inactive,inactive
CC(=O)c1ccc(NC(=O)Nc2nnc(-c3ccncc3)s2)cc1,inactive,inactive
c1ccc(CNCc2nnc(-c3cc4ccccc4[nH]3)s2)cc1,inactive,inactive
COc1cc(F)c(S(=O)(=O)N2CCN(S(=O)(=O)c3ccc(N)cc3)CC2)c(F)c1,inactive,inactive
C=CCNc1oc(C2CCCC2)nc1C#N,inactive,inactive
COc1ccc(C2Nc3ccccc3C(=O)N2Cc2ccccc2)cc1COc1cccc(C)c1 (stereo not drawn),inactive,inactive
COc1cc(N2CCN(C(=S)Nc3cc(C)cc(C)n3)CC2)cc(C(F)(F)F)c1,inactive,inactive
COc1ccc2oc(NC3=NC(c4[nH]ncc4Cl)C4=C(CCCC4=O)N3)nc2c1 (stereo not drawn),inactive,inactive
FC1(F)Oc2ccc(-c3ccc4ncnc(NCc5cccs5)c4c3)cc2O1,inactive,inactive
O=C(OCC#CCSc1nnc(-c2ccccc2Cl)o1)c1ccc(F)cc1,inactive,inactive
Cc1nc(NCc2ccccc2)c2nc(-c3ccccc3)n(CCN3CCOCC3)c2n1,inactive,inactive
O=C1c2ccccc2C(=O)N1c1cnc2ccccc2c1,inactive,inactive
Cc1ccc(NS(=O)(=O)c2ccc(Cl)cc2)cc1C,inactive,inactive
COc1cccc(C2c3c(ncn(-c4ccc(NC(C)=O)cc4)c3=N)Oc3ccc4ccccc4c32)c1 (stereo not drawn),inactive,inactive
Cc1cc(NC(=O)Nc2nnc(C3CCCCC3)s2)ccc1Br,inactive,inactive
O=[S+]([O-])(c1c(F)cccc1F)N1CCN([S+](=O)([O-])c2c(F)c(F)c(F)c(F)c2F)CC1,inactive,inactive
N#Cc1ccc(Nc2nn3c(=O)c4ccccc4nc3s2)cc1,inactive,inactive
CCCCNC(=S)NCCCN(Cc1ccc(Cl)c(Cl)c1)c1ccc(Br)cn1,inactive,inactive
c1ccc(COc2cccc(-c3nc4ccccc4s3)c2)cc1,inactive,inactive

SMILES,Potency [1],Potency [2]
O=S1(=O)N=C(Oc2cccc(C(F)(F)F)c2)c2ccccc21,inactive,inactive
O=C(Nc1ccc(F)c(C(F)(F)F)c1)Nc1nnc(-c2cccnc2)s1,inactive,inactive
O=C1CCCC2=C1C(c1[nH]ncc1Cl)N=C(Nc1nc3ccc(Cl)cc3o1)N2 (stereo not drawn),inactive,inactive
N#Cc1nc(-c2cccc3ccccc23)oc1NC1CNC1,inactive,inactive
CC(C)Oc1ccc(-c2ccc(=O)n(CC(=O)NCCc3ccccc3)n2)cc1,inactive,inactive
O=C(Cc1ccc(Cl)c(Cl)c1)Nc1ccc([S+](=O)([O-])Nc2cccc([N+](=O)[O-])c2)cc1,inactive,inactive
CNc1oc(-c2ccccc2-c2ccccc2)nc1C#N,inactive,inactive
O=C(O)c1cc(F)c(S(=O)(=O)N2CCN(S(=O)(=O)c3ccc4c(c3)OCCO4)CC2)cc1F,inactive,inactive
COc1cc(O)c(C(CC(=O)N2CC(C)OC(C)C2)c2ccc3c(c2)OCO3)c(OC)c1 (stereo not drawn),inactive,inactive
Cc1cccc(-n2cnc3cc(C(=O)N4CCCCCC4)ccc32)c1,inactive,inactive
N#CN1CCC(N[S+](=O)([O-])c2cccc(F)c2)CC1,inactive,inactive
Cc1ccc(NS(=O)(=O)c2cc3c(cc2NC(C)CO)NC(=O)CC3)cc1C (stereo not drawn),inactive,inactive
COc1cccc(C2c3c(ncn(-c4ccc(Br)cc4)c3=N)Oc3ccc4ccccc4c32)c1 (stereo not drawn),inactive,inactive
O=C(Nc1ccc2ccccc2c1)Nc1nnc(-c2ccc(F)cc2)s1,inactive,inactive
COc1cccc(CNc2ccc(S(=O)(=O)Nc3nc(C)cs3)cc2)c1O,inactive,inactive
Cc1ccc(S(=O)(=O)Nc2ccccc2N2CCCCC2)s1,inactive,inactive
CC1(C)CC(=O)C2=C(C1)NC(=S)NC2c1cccc(O)c1 (stereo not drawn),inactive,inactive
COc1ccc(C(=O)NCC(=O)OC(C(=O)Nc2cc(C(F)(F)F)ccc2Cl)c2ccccc2)cc1OC (stereo not drawn),inactive,inactive
Cc1ccc(OCCn2c(CCNC(=O)/C=C/c3ccccc3)nc3ccccc32)cc1,inactive,inactive
O=C(NCCCn1ccnc1)c1nn2c(C(F)(F)F)cc(-c3ccc(Br)cc3)nc2c1Cl,inactive,inactive
COc1c2cc(c(O)c1OC)CCCCC(O)CCc1ccc(O)c-2c1 (stereo not drawn),inactive,inactive
COc1cc(C(=O)NC(=S)Nc2cccc(NC(=O)c3ccccc3)c2)cc(OC)c1OC,inactive,inactive
C=C1C(=O)O[C@@H]2/C=C(\C)CC/C=C(/C=O)[C@H](OC)[C@@H](OC(=O)C(C)C)[C@@H]12,inactive,inactive
C#CCOc1cc(C2=Nn3c(nnc3-c3cccc(OCC(C)=O)c3)SC2)ccc1OC,inactive,inactive
CCC1CCC2(C1)N=C(Nc1nc3ccccc3o1)NC1=C2C(=O)CCC1 (stereo not drawn),inactive,inactive
Cc1ccc(-n2cnc3cc(C(=O)N4CCCCC4)ccc32)cc1,inactive,inactive
CCN1CCN(C(=S)c2ccc(O)cc2)CC1,inactive,inactive

SMILES,Potency [1],Potency [2]
O=[S+]([O-])(c1ccc2nsnc2c1)N1CCN([S+](=O)([O-])c2c(F)cccc2F)CC1,inactive,inactive
COc1ccc(C(=O)Nc2ccc(-c3nc4ccccc4[nH]3)cc2)cc1C(F)(F)F,inactive,inactive
COc1ccc(CCNC(=O)Cn2nc(-c3ccc(C)cc3)ccc2=O)cc1OC,inactive,inactive
CCCn1c(-c2ccc(F)cc2)nc2c(N3CCN(Cc4nc(OC)cc(OC)n4)CC3)nc(C)nc21,inactive,inactive
COc1cc(O)c(C(CC(=O)N2CCCCCC2)c2ccc3c(c2)OCO3)c(OC)c1 (stereo not drawn),inactive,inactive
O=S(=O)(NCCCCNS(=O)(=O)c1c(F)cccc1F)c1ccc2c(c1)OCCO2,inactive,inactive
Cc1ccnc(NC(=S)N2CC3CN(c4cccc(C(F)(F)F)c4)CC3C2)c1 (stereo not drawn),inactive,inactive
O=C(Nc1cccc(C(=O)O)c1)Nc1nnc(-c2ccncc2)s1,inactive,inactive
COc1ccc(CSc2nc3ncc(Br)cc3[nH]2)cc1F,inactive,inactive
CC1(C)C[C@@H]2C[C@@](C)(CN2S(=O)(=O)c2ccc(C(=O)Nc3ccc(Cl)c(S(=O)(=O)N4CCOCC4)c3)cc2)C1,inactive,inactive
CC(=O)C1CCN(c2ncc(-c3ccc4c(c3)OCCCO4)s2)CC1,inactive,inactive
COc1cc2nc(N3CCN(C)CC3)nc(NCCN(C)C)c2cc1OC,inactive,inactive
COc1ccc(C2=Nn3c(nnc3-c3ccccc3O)SC2)c(OC)c1,inactive,inactive
Cc1ccc(-c2cc(C(=O)Nc3nc4ccccc4s3)c3ccccc3n2)cc1C,inactive,inactive
CC(C)c1ccccc1-c1ncc(F)c(NCC2CCN(c3cccnc3)CC2)n1,inactive,inactive
Oc1c(CN2CCCCC2)cc(COCc2ccccc2)c2cccnc12,inactive,inactive
Cc1ccc(S(=O)(=O)Nc2ccccc2C(=O)Nc2nc(-c3ccc(Cl)cc3)cs2)cc1,inactive,inactive
CN1C(=O)NC(c2ccccc2Cl)C2=C1CCCC2=O (stereo not drawn),inactive,inactive
O=C1CCCC2=C1C(c1ccncc1)N=C(Nc1nc3ccccc3o1)N2 (stereo not drawn),inactive,inactive
Cc1ccnc(NC(=S)N2CC3CN(c4ncc(C(F)(F)F)cc4Cl)CC3C2)c1 (stereo not drawn),inactive,inactive
COc1ccc(C2Nc3ccccc3C(=O)N2Cc2ccco2)cc1COc1ccccc1C (stereo not drawn),inactive,inactive
Cc1ccc(-c2cc(C(=O)NCc3ccc(S(C)(=O)=O)cc3)c3ccccc3n2)cc1C,inactive,inactive
Fc1cc(Nc2nc(-c3ccncc3)nc3ccccc23)ccc1-c1cc(F)c(F)c(F)c1,inactive,inactive
Cc1ccc(S(=O)(=O)Nc2cnccc2C(=O)Nc2nc(-c3ccc(Cl)cc3)cs2)cc1,inactive,inactive
O=S(=O)(c1ccc2c(c1)OCCO2)N1CCN(S(=O)(=O)c2ccccc2F)CC1,inactive,inactive
